Data as given in PubChem BioAssay (NCATS).
Results filed as inconclusive are left out. Active and inactive are the calls of the source. Unless noted, the call rests on the fitted dose curve; in most records, active means well fitted curve in the direction sought with a large enough effect; inconclusive means small, poorly fitted or top-dose-only effect, or another doubt; inactive means no such curve, though single readings can be large; an effect the other way counts as inactive or inconclusive.

Legend:
[1] = Cell Viability - BJ (AID 421; calls by dose curve;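 further: potency means the concentration at half of the fitted maximal effect; cells exposed to compound for 40 hours at 37 °C before readout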); conditions: BJ fibroblast viability, qHTS
Summary of the method: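 Normal human BJ foreskin fibroblasts, 1500/well in complete medium, treated 40 hr at 37 °C. Cellular ATP by CellTiter-Glo luminescence; normalized to DMSO and 100 uM tamoxifen, AC50 from Hill fit.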

[2] = Cell Viability - Jurkat (AID 426;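 active means dose-dependent loss of cell ATP signal giving a full or clear fitted curve, ranked by lower potency value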; further: potency means the concentration at half of the fitted maximal effect); conditions: qHTS
Summary of the method: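 Cytotoxicity was scored as loss of cellular ATP, measured by luciferase-based luminescence, in Jurkat clone E6-1 cells after 40 h compound treatment; tamoxifen and doxorubicin served as positive controls.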

[3] = Cell Viability - Hek293 (AID 427;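 active means compounds whose dose-response curve shows a full or clear partial loss of cell viability, called from curve shape rather than a numeric limit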;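 further: potency means the concentration at half of the fitted maximal effect; cells exposed to compound for 40 hours at 37 °C before reading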); conditions: qHTS
Summary of the method: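 HEK293 cells in complete medium were exposed to compound for 40 hr at 37 °C, then cellular ATP was read by CellTiter-Glo luminescence. Data were normalized to DMSO (basal) and 100 uM tamoxifen (100% inhibition), and AC50 came from Hill fits.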

[4] = Cell Viability - HepG2 (AID 433; calls by dose curve;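 further: potency means the concentration at half of the fitted maximal effect; potency for ATP loss meaning cytotoxicity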); conditions: qHTS
Summary of the method: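 Cytotoxicity is scored as loss of intracellular ATP in HepG2 cells exposed to compounds for 40 h. Concentration-response curves, normalized to DMSO and 100 uM tamoxifen, give AC50 values.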

[5] = Cell Viability - MRC5 (AID 434; calls by dose curve;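 further: potency means the concentration at half of the fitted maximal effect; potency reflects cytotoxicity seen as loss of intracellular ATP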); conditions: MRC5 lung fibroblast viability, qHTS
Summary of the method: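 AC50 values come from Hill-equation fits of intracellular ATP loss, measured by CellTiter-Glo luminescence. Normal lung fibroblasts (MRC5) had 40 hr compound treatment at 37 C, normalized between DMSO and 100 uM tamoxifen.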

[6] = Cell Viability - SK-N-SH (AID 435; calls by dose curve;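 further: potency means the concentration at half of the fitted maximal effect; compound exposure lasted 40 h at 37 °C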); conditions: SK-N-SH neuroblastoma cell viability qHTS
Summary of the method: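 Cells seeded at 1500 per well and incubated 5 hr at 37 °C. Compound added, then 40 hr at 37 °C. CellTiter-Glo added, 20 min at room temperature, luminescence read.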

[7] = Cell Viability - N2a (AID 540); conditions: N2a mouse neuroblastoma cell viability; activity change, negative = cytotoxicity: at 92.2 µM (top of the series);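 further: plate controls were DMSO alone for no effect and tamoxifen control for full effect; nearly all actives have a fitted effect of over 45% in size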
Summary of the method: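 In this qHTS cytotoxicity screen, ATP-dependent luciferase luminescence reports viable N2a cells after a 40 hr compound exposure in complete culture medium. Potencies are AC50 values from standard Hill equation fits.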

[8] = Cell Viability - HUV-EC-C (AID 542); further: on the % scale 0 is the no-effect control and ±100 the full control effect; nearly all actives have a fitted effect of over 35% in size
Summary of the method: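 Concentration-dependent ATP loss in HUV-EC-C cells is the measure. Exposure lasts 40 hr at 37 °C; luminescence follows CellTiter-Glo addition, and Hill fits give AC50.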

[9] = Cell Viability - H-4-II-E (AID 543); further: on the % scale 0 is the no-effect control and ±100 the full control effect; nearly all actives have a fitted effect of over 35% in size
Summary of the method: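 AC50 from Hill-modelled qHTS concentration-response curves. H-4-II-E rat hepatoma cells in complete medium, 40 hr exposure at 37 °C, viability by CellTiter-Glo ATP luminescence.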

[10] = Cell Viability - SH-SY5Y (AID 544); conditions: SH-SY5Y neuroblastoma cell viability; viability change, negative = cytotoxic: at 92.2 µM (top of the series); further: nearly all actives have a fitted effect of over 55% in size
Summary of the method: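 Quantitative HTS in SH-SY5Y neuroblastoma cells, 40 hr treatment at 37 °C, ATP content by luciferase luminescence; AC50 from Hill fits.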

[11] = Cell Viability - Renal Proximal Tubule (AID 545); conditions: renal proximal tubule cells viability, primary cells of rat origin; activity change, negative = cytotoxicity: at 91.7 µM (top of the series); further: nearly all actives have a fitted effect of over 40% in size
Summary of the method: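 Cytotoxicity is scored as a concentration-dependent drop in cellular ATP in primary rat renal proximal tubule cells exposed for 40 hr. AC50 derives from Hill modelling.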

[12] = Cell Viability - Mesenchymal (AID 546); conditions: mesenchymal cells viability, qHTS; activity change, negative = cytotoxicity: at 91.7 µM (top of the series);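 further: cells exposed to compound for 40 hours before reading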
Summary of the method: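 CellTiter-Glo luminescence (intracellular ATP, 20 min room temperature) after 40 hr compound exposure at 37 °C of 1000 glomerulus-derived human kidney mesenchymal cells/well; AC50 values obtained by fitting qHTS concentration-response data to the Hill equation.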

[13] = Cellular Toxicity (caspase-3) HepG2 (AID 654);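 further: cells exposed to compound for 16 hours before reading; 0% = DMSO alone and 100% = caspase signal from 100 µM tamoxifen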
Summary of the method: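 Concentration-response AC50 values reflect caspase-3/7 induction in HepG2 cells after 16 hours of compound exposure, quantified by luminescence from liberated aminoluciferin and referenced to 100 uM tamoxifen as full stimulation.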

[14] = Cellular Toxicity (caspase-3) Jurkat (AID 655); conditions: Jurkat caspase-3 activation, luminescence; caspase-3 activation: at 92.2 µM (top of the series), DMSO = 0%, tamoxifen = 100%;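 further: cells exposed to compound for 16 h at 37 °C before reading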
Summary of the method: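 Caspase 3/7 activation is scored as increased luminescence in Jurkat cells cultured with compound for 16 hours in complete medium. AC50 values come from Hill fits of qHTS concentration-response data normalized to DMSO and 100 uM tamoxifen controls.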

[15] = Cellular Toxicity (caspase-3) HUV-EC-C (AID 656)
Summary of the method: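 Read-out: luminescence proportional to caspase 3/7 activity, measured 20 min after adding Caspase-Glo 3/7 reagent. Cells (HUV-EC-C) had received compound for 16 hr at 37°C. Increases relative to DMSO and 100 uM tamoxifen gave concentration-response AC50 values.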

[16] = Cellular Toxicity (caspase-3) SHSY5Y (AID 657)
Summary of the method: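 Cells plated and incubated 5 h at 37 °C, dosed over a concentration range, incubated 16 h, then given Caspase-Glo 3/7 reagent for 1 h at room temperature before luminescence reading. Staurosporine (10 uM) defined full stimulation.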

[17] = Cellular Toxicity (caspase-3) BJ (AID 658); conditions: Potency: caspase-3 activation;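 further: 0% = DMSO basal and 100% = 10 µM staurosporine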
Summary of the method: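 Caspase-Glo 3/7 luminescence, read 1 hr after reagent at room temperature, in normal BJ fibroblasts exposed 16 hours at 37 °C. AC50 values from Hill-equation concentration-response, scaled between DMSO basal and 10 uM staurosporine as 100%.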

[18] = Cellular Toxicity (caspase-3) MRC-5 (AID 659);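 further: 0% = DMSO basal and 100% = 10 µM staurosporine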
Summary of the method: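 Luminescent Caspase-Glo 3/7 read-out (1 h, room temperature) after a 16 h, 37 °C compound exposure of MRC-5 lung fibroblasts at 1500 cells/well. Concentration-response AC50 from Hill equation; 0% DMSO, 100% 10 uM staurosporine.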

[19] = Cellular Toxicity (caspase-3) Mesangial (AID 660); conditions: mesangial cells, normalized: DMSO 0%, 100 µM tamoxifen 100%; at 91.7 µM (top of the series);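 further: cells exposed to compound for 16 h before the caspase read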
Summary of the method: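 AC50 values come from Hill-equation fits of caspase 3/7 activation, measured as Caspase-Glo luminescence in human glomerular mesangial cells exposed to compound for 16 h at 37 °C; 100% set by 100 uM tamoxifen.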

[20] = Cellular Toxicity (caspase-3) H-4-II-E (AID 663); conditions: H-4-II-E rat hepatoma; Potency: caspase-3 activation; caspase-3 activation: at 92.2 µM (top of the series), scaled: DMSO 0%, 100 µM tamoxifen 100%;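 further: cells exposed to compound for 16 hr before readout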
Summary of the method: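 Caspase 3/7 activation measured by luminescent aminoluciferin substrate cleavage after 16 hr compound treatment of H-4-II-E cells in complete medium. Increase normalized between DMSO (basal) and 100 uM tamoxifen (100%); Hill-equation AC50 from concentration-response.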

[21] = Cellular Toxicity (caspase-3) Hek293 (AID 664); conditions: HEK293 caspase-3 activation, DMSO = 0%, 100 µM tamoxifen = 100%; at 92.2 µM (top of the series);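 further: cells exposed to compound for 16 h at 37 °C before readout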
Summary of the method: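 Apoptosis readout: Caspase-Glo 3/7 signal in human HEK293 cells following 16-hour compound incubation. Responses scaled between DMSO baseline and 100 uM tamoxifen.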

[22] = Cellular Toxicity (caspase-3) N2a (AID 665); conditions: Potency: caspase-3 activation;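 further: compound exposure lasted 16 h at 37 °C before readout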
Summary of the method: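 Concentration-response qHTS: compound-induced caspase-3/7 luminescence in N2a cells (16 h, 37 °C), relative to DMSO and 10 uM staurosporine controls; AC50 obtained using the standard Hill equation.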

[23] = Cellular Toxicity (caspase-3) NIH 3T3 (AID 666);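 further: 0% = DMSO basal and 100% = 100 µM tamoxifen stimulation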
Summary of the method: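 Activity: caspase-3/7 induction, NIH 3T3 cells, 16 hr treatment at 37°C, luminescent Caspase-Glo detection; AC50 via Hill equation.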

[24] = Cellular Toxicity (caspase-3) Renal Proximal Tubule (AID 667);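 further: cells exposed to compound for 16 hours at 37 °C before detection; 0% = DMSO basal and 100% = 10 µM staurosporine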
Summary of the method: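 In qHTS format, rat primary proximal tubule cells seeded at 1000 per well are exposed to compounds for 16 hours at 37 °C. An increase in Caspase-Glo 3/7 luminescence indicates caspase activation.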

[25] = molecular target: Cytochrome P450 3A4 (Homo sapiens) (UniProt P08684); assay: qHTS Assay for Activators of Cytochrome P450 3A4 (AID 885); further: nearly all actives have a fitted effect of over 65% in size
Sequence of Cytochrome P450 3A4 (Homo sapiens) (P08684 whole entry, looked up): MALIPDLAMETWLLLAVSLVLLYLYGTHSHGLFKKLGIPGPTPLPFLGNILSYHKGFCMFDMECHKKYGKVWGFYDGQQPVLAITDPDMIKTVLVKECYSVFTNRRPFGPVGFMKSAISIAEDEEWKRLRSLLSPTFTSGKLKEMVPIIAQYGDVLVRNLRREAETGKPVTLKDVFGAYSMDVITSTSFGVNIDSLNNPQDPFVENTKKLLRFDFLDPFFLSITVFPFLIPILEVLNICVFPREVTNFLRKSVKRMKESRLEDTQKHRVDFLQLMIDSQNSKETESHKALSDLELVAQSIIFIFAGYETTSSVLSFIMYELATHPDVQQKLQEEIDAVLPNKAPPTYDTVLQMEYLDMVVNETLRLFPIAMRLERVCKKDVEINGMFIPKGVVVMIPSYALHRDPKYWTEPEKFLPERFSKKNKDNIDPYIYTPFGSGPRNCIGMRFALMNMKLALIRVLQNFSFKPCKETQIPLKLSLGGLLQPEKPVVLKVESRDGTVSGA
Summary of the method: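 Human CYP3A4 dealkylates Luciferin-PPXE to luciferin, which luciferase detection converts to light. Substrate was at its KM (25uM), buffer 200mM KPO4, reaction 60 min at RT.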

[26] = Cell Viability - LYMP2-001 (AID 921);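 further: cells exposed to compound for 24 h at 37 °C; 0% = DMSO only and full inhibition = tetraoctylammonium bromide control wells; nearly all actives have a fitted effect of over 70% in size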
Summary of the method: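 qHTS, 1536-well; lymphoblastoid cells, 24 hr compound, 37 C; ATP by CellTiter-Glo, 30 min RT; luminescence; Hill-fit AC50.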

[27] = MultiTox-Fluor Cytotoxicity Assay - LYMP1-001 - Dead Cells (AID 946);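 further: 0% = DMSO and 100% = tetraoctylammonium bromide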
Summary of the method: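 LYMP1-001 lymphoblastoid cells (2500/well) treated 16 h at 37 C. Dead-cell protease cleavage of bis-AAF-R110 read at Ex/Em 485/520. Normalized to DMSO and 15 uM tetraoctylammonium bromide; AC50 from Hill fits.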

[28] = MultiTox-Fluor Cytotoxicity Assay - LYMP1-001 - Live Cells (AID 947);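 further: 0% = DMSO only and full inhibition = tetraoctylammonium bromide control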
[29] = Cell Viability - LYMP1-002 - Assay at 16 hr (AID 948);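 further: 0% = DMSO alone and full effect = 92 µM tetraoctylammonium bromide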
Summary of the method: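 Acute cytotoxicity is scored as a concentration-dependent fall in intracellular ATP in a human lymphoblastoid line (LYMP1-002) after 16 hr compound exposure at 37 C, measured by luciferase luminescence.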

[30] = MultiTox-Fluor Cytotoxicity Assay - LYMP1-002 - Live Cells (AID 955); further: on the % scale 0 is the no-effect control and ±100 the full control effect
Summary of the method: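 In this qHTS viability format, lymphoblastoid cells (LYMP1-002, human) received compound for 16 hr at 37 C. Fluorogenic GF-AFC cleavage by viable cells was detected at 405/510 nm after 1 h at room temperature.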

[31] = MultiTox-Fluor Cytotoxicity Assay - LYMP1-003 - Dead Cells (AID 961);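 further: 0% = DMSO and 100% = tetraoctylammonium bromide; nearly all actives have a fitted effect of over 70% in size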
Summary of the method: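 LYMP1-003 human lymphoblastoid cells (2500/well) exposed to compound 16 h at 37 C in complete medium; dead-cell protease read with bis-AAF-R110 fluorescence (Ex/Em 485/520) after 60 min at room temperature. Normalized to DMSO and 15 uM tetraoctylammonium bromide; AC50 from Hill fit.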

[32] = MultiTox-Fluor Cytotoxicity Assay - LYMP1-003 - Live Cells (AID 962);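 further: 0% = DMSO only and full loss = 92 µM tetraoctylammonium bromide; cytotoxic hits lower the live-cell protease signal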
Summary of the method: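 Human lymphoblastoid line LYMP1-003 in complete culture medium, treated 16 hr with titrated compounds. Viable cells quantified via cell-permeant GF-AFC substrate fluorescence; AC50 derived by Hill fitting.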

[33] = Cell Viability - LYMP1-003 - Assay at 24 hr (AID 963);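 further: plate controls were DMSO only for no effect and tetraoctylammonium bromide positive control for full effect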
Summary of the method: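 The lymphoblastoid line was treated with titrated compounds for 24 hours, and viable cell number estimated from luciferase-based ATP luminescence.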

[34] = Cell Viability - LYMP1-003 - Assay at 40 hr (AID 964); further: on the % scale 0 is the no-effect control and ±100 the full control effect; nearly all actives have a fitted effect of over 60% in size
Summary of the method: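 Acute toxicity is scored as a concentration-dependent loss of intracellular ATP in LYMP1-003 cells (2500/well, complete medium) after 40 hr at 37 C, measured by CellTiter-Glo luminescence; AC50 values derive from standard Hill modelling.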

[35] = Cell Viability - LYMP2-003 (AID 965);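 further: cells exposed to compounds for 24 h before reading; 0% = DMSO only and full effect = 92 µM tetraoctylammonium bromide; nearly all actives have a fitted effect of over 50% in size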
Summary of the method: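 Acute cytotoxicity is scored as a concentration-dependent drop in intracellular ATP, measured by luciferase luminescence in human lymphoblastoid cells treated for 24 hours at 37 C. AC50 values derive from Hill-equation modelling.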

[36] = Cell Viability - LYMP2-004 (AID 966);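 further: cells exposed to compound for 24 h; plate controls were DMSO only for no effect and tetraoctylammonium bromide control for full effect; nearly all actives have a fitted effect of over 65% in size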
Summary of the method: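 Viable-cell number estimated from ATP luminescence (CellTiter-Glo) in 2500 human lymphoblastoid cells/well after 24 hr at 37 C with compound. AC50 fitted to the standard Hill equation.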

[37] = Cell Viability - LYMP2-011 (AID 969);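 further: 0% = DMSO only and full inhibition = 92 µM tetraoctylammonium bromide; nearly all actives have a fitted effect of over 60% in size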
Summary of the method: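 Cells seeded at 2500 per well rest 5 hr before compound addition, then incubate 24 hr at 37 C. CellTiter-Glo reagent is added for 30 min at room temperature before luminescence detection.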

[38] = Cell Viability - LYMP2-013 (AID 970);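 further: cells exposed to compound for 24 h at 37 °C; 0% = DMSO only and full inhibition = tetraoctylammonium bromide control; nearly all actives have a fitted effect of over 55% in size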
Summary of the method: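 In complete culture medium, human lymphoblastoid cells were dosed for 24 hr at 37 C, with tetraoctylammonium bromide (6.4pM to 92 uM) as positive control. Viability reflects luciferase-based ATP signal; AC50 derived from concentration-response curves.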

CN(C)c1ccc(C2(c3ccc(N(C)C)cc3)OC(=O)c3cc(N(C)C)ccc32)cc1
inactive: Potency [1] > 92 µM | Potency [2] > 92 µM | Potency [3] > 92 µM | Potency [4] > 92 µM | Potency [5] > 92 µM | Potency [6] > 92 µM | Potency [7] | Potency [8] | Potency [9] | Potency [10] | Potency [11] | Potency [12] | Potency [13] | Potency [14] | Potency [15] | Potency [16] | Potency [17] | outcome [18] | caspase-3 activation [19] 0.256% | caspase-3 activation [20] 0.305% | caspase-3 activation [21] -1.05% | Potency [22] | Potency [23] | outcome [24] | Potency [25] | Potency [26] | Potency [27] | Potency [28] | Potency [29] | Potency [30] | Potency [31] | Potency [32] | Potency [33] | Potency [34] | Potency [35] | Potency [36] | Potency [37] | Potency [38]
